In PubChem BioAssay (EPA / NIEHS):
Where “and” joins values, the source holds several entries; their conditions need not be identical. Equal entries are not always repeated. Calls of active or inactive are those of the source. The calls were made as follows: active = hit-call score of the fitted dose curve at least 0.9, where 1 is the maximum; inactive = score below 0.9.

Key:
[1] = read-out: Human Leukocyte Antigen - DR isotype (HLADR), HLA-DRA (gene 3122); assay: BSK_BE3C_HLADR: BioMAP Diversity Plus: BE3C Assay for Human Leukocyte Antigen - DR isotype (HLADR) Biomarker Activity (AID 2283032); conditions: primary human bronchial epithelial cells; actives raise or lower the signal
In short: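 Signal came from an ELISA for HLA-DR in human bronchial epithelial primary cells harvested 24 h after treatment; gain- and loss-of-signal fitting used DMSO controls as reference.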

[2] = read-out: Vascular cell adhesion molecule 1 (VCAM1), VCAM1 (gene 7412); assay: BSK_4H_VCAM1: BioMAP Diversity Plus: 4H Assay for Vascular cell adhesion molecule 1 (VCAM1) Biomarker Activity (AID 2283033); conditions: primary human endothelial cells (HUVEC); actives raise or lower the signal
In short: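 Endpoint derived from bidirectional fitting against DMSO controls of VCAM-1 ELISA signal in umbilical vein endothelial cells sampled at 24 h following treatment.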

[3] = read-out: Interferon-gamma inducible Protein 10 (IP10), CXCL10 (gene 3627); assay: BSK_BE3C_IP10: BioMAP Diversity Plus: BE3C Assay for Interferon-gamma inducible Protein 10 (IP10) Biomarker Activity (AID 2283034); conditions: primary human bronchial epithelial cells; actives raise or lower the signal
In short: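 Using primary human bronchial epithelial cultures, the assay captures IP-10 by ELISA one day (24 h) after exposure. Parallel SRB staining of total protein flags overt cytotoxicity. Fits run bidirectionally relative to DMSO.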

[4] = read-out: Monokine induced gamma interferon (MIG), CXCL9 (gene 4283); assay: BSK_BE3C_MIG: BioMAP Diversity Plus: BE3C Assay for Monokine induced gamma interferon (MIG) Biomarker Activity (AID 2283035); conditions: primary human bronchial epithelial cells; actives raise or lower the signal
In short: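 ELISA read-out of MIG in human lung bronchial epithelial primary cultures, 24 h post-dosing. Bidirectional curve fit vs DMSO baseline.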

[5] = read-out: Transforming growth factor beta 1 (TGFb1), TGFB1 (gene 7040); assay: BSK_BE3C_TGFb1: BioMAP Diversity Plus: BE3C Assay for Transforming growth factor beta 1 (TGFb1) Biomarker Activity (AID 2283036;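 also: TGF-b1 protein level measured by ELISA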); conditions: primary human bronchial epithelial cells; actives raise or lower the signal
In short: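 In this human primary bronchial epithelial system, an ELISA quantified TGF-b1 one day after dosing. Endpoint changes in either direction were fitted relative to DMSO.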

[6] = read-out: Plasminogen activator inhibitor-1 (PAI1), SERPINE1 (gene 5054); assay: BSK_BE3C_PAI1: BioMAP Diversity Plus: BE3C Assay for Plasminogen activator inhibitor-1 (PAI1) Biomarker Activity (AID 2283037); conditions: primary human bronchial epithelial cells; actives raise or lower the signal
In short: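 PAI-1 biomarker levels in treated human bronchial epithelial cells are determined by ELISA at 24 h. Both increases and decreases relative to DMSO are fitted.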

[7] = read-out: Urokinase-type plasminogen activator receptor (uPAR), PLAUR (gene 5329); assay: BSK_BE3C_uPAR: BioMAP Diversity Plus: BE3C Assay for Urokinase-type plasminogen activator receptor (uPAR) Biomarker Activity (AID 2283039); conditions: primary human bronchial epithelial cells; actives raise or lower the signal
In short: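 A uPAR ELISA serves as the readout, taken 24 h after treating primary human bronchial epithelial cells. Responses in either direction are fitted against DMSO, which defines baseline activity.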

[8] = read-out: Interleukin-6 (IL6), IL6 (gene 3569); assay: BSK_CASM3C_IL6: BioMAP Diversity Plus: CASM3C Assay for Interleukin-6 (IL6) Biomarker Activity for (AID 2283040); conditions: primary human coronary artery smooth muscle cells; actives raise or lower the signal
[9] = read-out: Tissue plasminogen activator (tPA), PLAT (gene 5327); assay: BSK_BE3C_tPA: BioMAP Diversity Plus: BE3C Assay for Tissue plasminogen activator (tPA) Biomarker Activity (AID 2283041); conditions: primary human bronchial epithelial cells; actives raise or lower the signal
In short: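 Bidirectional curve fitting relative to DMSO defined activity, with tPA detected by ELISA in chemically treated human bronchial epithelial primary cells at 24 hours.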

[10] = read-out: Interleukin-8 (IL8), CXCL8 (gene 3576); assay: BSK_CASM3C_IL8: BioMAP Diversity Plus: CASM3C Assay for Interleukin-8 (IL8) Biomarker Activity (AID 2283042); conditions: primary human coronary artery smooth muscle cells; actives raise or lower the signal;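 also: IL-8 protein level quantified by ELISA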
[11] = read-out: Human Leukocyte Antigen - DR isotype (HLADR), HLA-DRA (gene 3122); assay: BSK_CASM3C_HLADR: BioMAP Diversity Plus: CASM3C Assay for Human Leukocyte Antigen - DR isotype (HLADR) Biomarker Activity (AID 2283043); conditions: primary human coronary artery smooth muscle cells; actives raise or lower the signal;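 also: cell-surface HLA-DR protein level quantified by ELISA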
[12] = read-out: Macrophage colony-stimulating factor (MCSF), CSF1 (gene 1435); assay: BSK_CASM3C_MCSF: BioMAP Diversity Plus: CASM3C Assay for Macrophage colony-stimulating factor (MCSF) Biomarker Activity (AID 2283044); conditions: primary human coronary artery smooth muscle cells; actives raise or lower the signal;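 also: M-CSF protein amount quantified by ELISA after 24 h exposure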
[13] = read-out: Low-density lipoprotein receptor (LDLR), LDLR (gene 3949); assay: BSK_CASM3C_LDLR: BioMAP Diversity Plus: CASM3C Assay for Low-density lipoprotein receptor (LDLR) Biomarker Activity (AID 2283045); conditions: primary human coronary artery smooth muscle cells; actives raise or lower the signal;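 also: LDLR protein level on the cell surface quantified by ELISA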
[14] = read-out: Monocyte Chemoattractant Protein-1 (MCP1), CCL2 (gene 6347); assay: BSK_CASM3C_MCP1: BioMAP Diversity Plus: CASM3C Assay for Monocyte Chemoattractant Protein-1 (MCP1) Biomarker Activity (AID 2283046); conditions: primary human coronary artery smooth muscle cells; actives raise or lower the signal;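 also: MCP-1 level quantified by ELISA 24 h after dosing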
[15] = BSK_CASM3C_Proliferation: Cell Proliferation Assessment in the BioMAP Diversity Plus: CASM3C Assay (AID 2283047); conditions: primary human coronary artery smooth muscle cells;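 also: sulforhodamine B total protein stain as relative cell number at 560 nm; sub-confluent cells exposed 48 h before staining; fitted both ways against DMSO so gain or loss of cell number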
[16] = read-out: Monokine induced gamma interferon (MIG), CXCL9 (gene 4283); assay: BSK_CASM3C_MIG: BioMAP Diversity Plus: CASM3C Assay for Monokine induced gamma interferon (MIG) Biomarker Activity (AID 2283048); conditions: primary human coronary artery smooth muscle cells; actives raise or lower the signal;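 also: MIG protein level measured by ELISA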
[17] = read-out: serum amyloid A (SAA), SAA1 (gene 6288); assay: BSK_CASM3C_SAA: BioMAP Diversity Plus: CASM3C Assay for serum amyloid A (SAA) Biomarker Activity (AID 2283049); conditions: primary human coronary artery smooth muscle cells; actives raise or lower the signal;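 also: SAA protein level quantified by ELISA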
[18] = BSK_CASM3C_SRB: Viability Assessment in the BioMAP Diversity Plus: CASM3C Assay (AID 2283050); conditions: primary human coronary artery smooth muscle cells;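 also: cells exposed to compound for 24 h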
[19] = read-out: Thrombomodulin, THBD (gene 7056); assay: BSK_CASM3C_Thrombomodulin: BioMAP Diversity Plus: CASM3C Assay for Thrombomodulin Biomarker Activity (AID 2283051); conditions: primary human coronary artery smooth muscle cells; actives raise or lower the signal;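 also: thrombomodulin protein level measured by ELISA 24 h after dosing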

Measured: AC50

CSCCC=O
inactive: all assays above

IC(I)I
inactive: all assays above

O=CN1CCOCC1
not listed: [5]
inactive: all other assays above

COc1ccc(CCN2CCC(Nc3nc4ccccc4n3Cc3ccc(F)cc3)CC2)cc1
active: [1] 7.88 µM | [2] 0.0041 µM | [13] 1.54 µM | [15] 8.02 µM
inactive: all other assays above

O=C(Nc1ccc2c(O)c(N=Nc3ccc(N=Nc4ccc(S(=O)(=O)O)cc4)cc3)c(S(=O)(=O)O)cc2c1)c1ccccc1
active: [9] 5.36 µM and 5.91 µM
not listed: [5]
inactive: all other assays above

Clc1cc(Cl)c(-c2c(Cl)c(Cl)cc(Cl)c2Cl)cc1Cl
active: [1] 12.9 µM | [2] 8.56 µM | [3] 17.5 µM | [6] 10 µM | [7] 1.98 µM | [15] 0.023 µM
inactive: all other assays above

CC(C)(C)CC(C)(C)c1ccc(OCCOCC[N+](C)(C)Cc2ccccc2)cc1
inactive: [5] | [9]
active: [1] 7.59 µM | [2] 7.35 µM | [3] 8.05 µM | [4] 8.97 µM | [6] 0.992 µM | [7] 3.16 µM | [8] 8 µM | [10] 7.3 µM | [11] 6.1 µM | [12] 7.89 µM | [13] 8.21 µM | [14] 8.03 µM | [15] 7.66 µM | [16] 9.51 µM | [17] 5 µM | [18] 7.54 µM | [19] 6.62 µM

O=C1OC[C@H](Cc2cccc(O)c2)[C@H]1Cc1cccc(O)c1
inactive: all assays above

CS(=O)(=O)c1ccc(C2=C(c3ccccc3)C(=O)OC2)cc1
inactive: all assays above

C=C(C)C(=O)OCCOCCOCCOC(=O)C(=C)C
active: [1] 3.97 µM | [11] 0.0969 µM | [12] 0.016 µM
inactive: all other assays above

CN(c1nccc(=O)[nH]1)C1CCN(c2nc3ccccc3n2Cc2ccc(F)cc2)CC1
active: [2] 0.0185 µM
inactive: all other assays above

CC(=O)Nc1ccc(C(=O)CCl)cc1
inactive: [5] | [6] | [17] | [19]
active: [1] 15.1 µM | [2] 6.74 µM | [3] 25.6 µM | [4] 33.3 µM | [7] 31.7 µM | [8] 10.6 µM | [10] 12.6 µM | [11] 3.78 µM | [12] 8.22 µM | [13] 11.6 µM | [14] 8.38 µM | [15] 5.44 µM | [16] 8.96 µM | [18] 12.8 µM
